Screening data from PubChem.
HSD17B inh: qHTS Assay for Inhibitors of HSD17B4, hydroxysteroid (17-beta) dehydrogenase 4; Potency, µM (titrated, usually from 57.1 µM), usual class: inhibitors; 3-hydroxyacyl-CoA dehydrogenase type-2 (Homo sapiens), Q99714; recombinant HSD17B10, NADH fluorescence kinetic; hit rate 7.6% among 75,000; AID 893, 2007;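 further: the protocol describes HADH2 (HSD17B10) and not the HSD17B4 of the title; nearly all actives have a fitted effect of over 70% in size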
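Enzyme plus compound, 15 min room temperature; substrate mix added (NAD+ 1 mM, beta-hydroxybutyryl-CoA 90 uM final); plates read kinetically for NADH fluorescence. HADH2 was His-tagged, E. coli-derived, 20 nM.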
4MU fluor: qHTS Assay for Spectroscopic Profiling in 4-MU Spectral Region; hit rate 11% among 59,000; max dye-equivalent concentration, M; compound autofluorescence, 340/450 nm, 4-MU equivalents; hits give high values; in the data active means max dye-equivalent concentration above about 10 nM; inconclusive means mostly about 1.1 nM to 9.6 nM
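Compounds in 100 mM Tris, pH 8.0, incubated 15 min at room temperature, then fluorescence read at 340 nm excitation/450 nm emission. Signal converted to 4-MU dye-equivalent concentration using an on-plate six-point 4-MU standard curve.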
A350 fluor: qHTS Assay for Spectroscopic Profiling in A350 Spectral Region; AID 590, 2007; Compound autofluorescence, 340/450 nm, Alexa 350 dye-equivalents; hits give high values; hit rate 11% among 59,000; max dye-equivalent concentration, M; in the data active means max dye-equivalent concentration above about 10 nM; inconclusive means mostly about 1.1 nM to 9.6 nM
CRE-bla Fsk: Cell signaling CRE-BLA (Fsk stim); Potency, µM (series often up to 38.2 µM), usual class: activators; CHO CRE-bla reporter (cAMP response element driving beta-lactamase), forskolin EC10, beta-lactamase ratio; AID 662, 2007; hit rate 2.5% among 71,000; active means well fitted activation curve with a large enough effect in the signal ratio, with a control signal flat, not every such curve was filed as active; inconclusive means small, poorly fitted or top-dose-only effect, or effect the other way, or a change in a side signal; the % refers to the signal ratio
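Reporter-gene assay: CHO cells with beta-lactamase behind cAMP responsive elements, co-treated with compound and EC10 NKH 477 for 3 hours at 37 degrees Celsius. Activity came from the 460/530 nm CCF4 emission ratio.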
AID923: qHTS Assay for Allosteric/Competitive Inhibitors of Caspase-1: Spectroscopic Profiling in AFC Spectral Region | compound fluorescence, AFC spectral region (405/520 nm) | Potency, µM (series often up to 57.5 µM), most hits filed as activators | hit rate 1.1% among 75,000
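Compound autofluorescence profiled at 405 nm ex/520 nm em during kinetic caspase 1 run (50 nM enzyme, 5 uM Ac-WEHD-AFC, HEPES pH 7.5, 10 mM DTT). Titration up to 57 uM; baseline from regression intercept, normalized to AFC standard curve.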
HADH2 inh: qHTS Assay for Inhibitors of HADH2 (Hydroxyacyl-Coenzyme A Dehydrogenase, Type II); AID 886, 2007; 3-hydroxyacyl-CoA dehydrogenase type-2 (Homo sapiens), Q99714; recombinant HADH2, NADH fluorescence, beta-hydroxybutyryl-CoA; hit rate 3.4% among 73,000; Potency, µM (series often up to 57.1 µM), hits mostly inhibitors; further: nearly all actives have a fitted effect of over 60% in size
Target sequence (Q99714 whole entry, looked up, one chain of several): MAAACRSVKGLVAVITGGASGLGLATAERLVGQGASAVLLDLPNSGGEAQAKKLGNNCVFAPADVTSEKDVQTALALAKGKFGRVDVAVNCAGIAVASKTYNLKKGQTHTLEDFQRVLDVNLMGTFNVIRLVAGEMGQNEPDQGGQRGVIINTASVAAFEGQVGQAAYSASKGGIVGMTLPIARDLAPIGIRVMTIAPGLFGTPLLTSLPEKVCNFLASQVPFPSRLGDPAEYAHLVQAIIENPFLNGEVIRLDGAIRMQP
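Buffer 100 mM Tris-HCl pH 9.0/0.01% Tween-20; HADH2 20 nM; NAD+ 1 mM; beta-hydroxybutyryl-CoA 90 uM (all final). 15 min cpd preincubation, RT.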
Of the large screens only hits and unclear results are named; the others gave an inactive call. Most compounds without a hit are left out; they make up all but 14% or so of the library. Unless noted, the call rests on the fitted dose curve; in most records, active means well fitted curve in the direction sought with a large enough effect; inconclusive means small, poorly fitted or top-dose-only effect, or another doubt; inactive means no such curve, though single readings can be large; an effect the other way counts as inactive or inconclusive.

Cn1c(-c2ccc3c(c2)OCO3)cnc1NCc1ccc(Cl)cc1	HSD17B inh 31.6µM
CCc1nc(N2CCCC(C)C2)c2oc3ccccc3c2n1 (stereo not given)	CRE-bla Fsk 10µM, HADH2 inh inconclusive
CC1=C(C(=O)OCc2ccccc2)C(C2CCCCC2)NC(=O)N1CCCCCC(=O)O (stereo not given)	CRE-bla Fsk inconclusive (no result: 4MU fluor, A350 fluor)
CSC1=NC(NCCCO)c2c(sc3c2CC(C)(C)OC3)N1 (stereo not given)	HSD17B inh inconclusive, 4MU fluor 1.9e-07M, A350 fluor 2.5e-07M, CRE-bla Fsk inconclusive
Cc1nnc2sc(-c3ccc(NC(=O)c4ccc(-c5ccc(Br)cc5)o4)cc3)nn12	HSD17B inh 25.1µM, 4MU fluor 2.69e-07M, A350 fluor 2.62e-07M, CRE-bla Fsk inconclusive
CC1(C)CC(=O)N(CC(=O)O)c2ccccc2S1	4MU fluor 3.32e-08M, A350 fluor 4.35e-08M, CRE-bla Fsk inconclusive
O=C(COc1ccc(Cl)cc1Cl)N(Cc1ccco1)C1CCS(=O)(=O)C1 (stereo not given)	none
CC1(C)CC(=O)C2=C(C1)NC(Nc1nc3ccccc3o1)=NC21CCCCC1	HSD17B inh 3.2µM, 4MU fluor 1.6e-08M, A350 fluor 9.1e-08M, HADH2 inh inconclusive
O=S1(=O)CCC(N=Cc2cc(Br)ccc2O)C1 (stereo not given)	A350 fluor inconclusive
CN(C=O)CP(=O)(O)CCN1CCCC1=O	4MU fluor 1.25e-08M, A350 fluor 1.37e-08M
Cc1ccccc1-c1cc(NCCN2CCOCC2)ncn1	none
c1ccc(C2=NCCCN2)cc1	none
CC(C)(C)C1CCc2[nH]nc(C(=O)O)c2C1 (stereo not given)	none
O=C(CCCOc1ccc(Cl)cc1Cl)NCCCO	4MU fluor 3.1e-08M, A350 fluor 4.2e-08M
CC1CCN(c2nc3c(c(=O)[nH]c(=O)n3C)n2Cc2ccccc2)CC1	none (no result: 4MU fluor, A350 fluor)
CC(=O)CCc1ccc(OC(=O)c2cccnc2)cc1	none (no result: 4MU fluor, A350 fluor)
Cc1cc(-n2c(SCC(=O)NCc3cccs3)nc3n[nH]c(C)c3c2=N)ccc1Cl	HSD17B inh inconclusive, 4MU fluor 1.46e-08M, A350 fluor inconclusive, CRE-bla Fsk inconclusive
C=CCSc1nnc(NC(=O)CSc2nc3ccccc3o2)s1	none
Cc1n[nH]c(=O)[nH]c1=O	none
CC(=O)c1cccc(-n2nnnc2SCC(=O)Nc2cccc(NC(=O)c3ccco3)c2)c1	none
Cc1nn(-c2ccccc2)c2sc(C(=O)OCN3C(=O)c4ccccc4C3=O)cc12	HSD17B inh inconclusive, CRE-bla Fsk 1.58µM (no result: 4MU fluor, A350 fluor)
COc1ccc(OC)c(S(=O)(=O)N2CCC(C(=O)Nc3ccc(C)c(C)c3)CC2)c1	CRE-bla Fsk inconclusive
O=C(OCCNC(=O)c1ccc2ccccc2n1)c1cccnc1	CRE-bla Fsk inconclusive (no result: 4MU fluor, A350 fluor)
COC(=O)Cc1c(C)c2c(O)cc(C)cc2oc1=O	HSD17B inh 32µM, 4MU fluor 2.9e-07M, A350 fluor 3.7e-07M, CRE-bla Fsk inconclusive
N#Cc1nc(-c2cccs2)oc1NCc1ccc(Cl)cc1	HSD17B inh 31.6µM, HADH2 inh inconclusive (no result: 4MU fluor, A350 fluor, CRE-bla Fsk)
CCN(CCNC(=O)CN1CCN(Cc2ccc(Cl)cc2)C1=O)c1ccccc1	none
CCn1c(=O)c2cc(C(=O)NCc3cccs3)sc2c2ccccc21	HSD17B inh 15.8µM, CRE-bla Fsk inconclusive (no result: 4MU fluor, A350 fluor)
